Measurements reported in PubChem BioAssay (NCI).
Where “and” joins values, the source holds several entries; their conditions need not be identical. Equal entries are not always repeated. About 79,000 compounds went through this panel and 15% of them were active in at least one assay; those are over-represented in the sample as a whole. Where a structure was tested more than once in an assay, its records may differ in their call. Calls of active or inactive are those of the source. Cut-off read from the data, not from the text of the source: active = growth inhibition above about 70%; inactive = the rest.

Columns and labels:
[1] = NCI Yeast Anticancer Drug Screen. Data for the rad50 strain (AID 155);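 note: 0% = growth of vehicle-only cultures of the same strain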; settings: S. cerevisiae rad50 strain growth inhibition, stronger effect = higher value
Outline: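 Genetically altered yeast (DNA repair pathway); compound treatment; growth inhibition vs vehicle ctrl.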

[2] = NCI Yeast Anticancer Drug Screen. Data for the mec2-1 strain (AID 157); settings: S. cerevisiae mec2-1 strain, stronger effect = higher value
Outline: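 Compounds were applied to mec2-1 yeast cells. Their growth was then compared with that of vehicle-treated cultures to give growth inhibition.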

[3] = NCI Yeast Anticancer Drug Screen. Data for the sgs1 mgt1 strain (AID 161);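 note: 0% = growth of cultures given vehicle only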; settings: S. cerevisiae sgs1 mgt1 strain, stronger effect = higher value
Outline: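 This yeast growth screen uses a strain with defined DNA-repair lesions; compound-treated growth is compared with vehicle-treated growth.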

[4] = NCI Yeast Anticancer Drug Screen. Data for the cln2 rad14 strain (AID 165);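 note: 0% = growth equal to vehicle treated cultures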; settings: S. cerevisiae cln2 rad14 strain, stronger effect = higher value
Outline: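 Strain: cln2 rad14 yeast, altered in cell cycle control and DNA damage repair. Read-out: growth inhibition vs vehicle.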

[5] = NCI Yeast Anticancer Drug Screen. Data for the bub3 strain (AID 167); settings: S. cerevisiae bub3 mutant strain, stronger effect = higher value
Outline: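 Yeast carrying a defined mutation is treated with each compound, and growth is compared with that of vehicle-exposed cells to give inhibition.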

[6] = NCI Yeast Anticancer Drug Screen. Data for the mlh1 rad18 strain (AID 175); settings: S. cerevisiae mlh1 rad18 strain growth inhibition, stronger effect = higher value
Outline: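 A repair-deficient yeast strain is exposed to test compound, and growth is scored relative to vehicle-treated controls.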

[7] = at 5.0 µM (retest, dose inferred, filed as 0.5)
[8] = at 50.0 µM (retest, dose inferred, filed as 5.0)

Measured: growth inhibition

CC(=O)Nc1c(Cl)c(Cl)c2c(c1Cl)Cc1cc(Cl)ccc1-2
inactive: [3]; [8] 49%
active: [1]; [7] 99% | [1]; [8] 99% | [1]; at 50.0 µM 98.2% | [2]; [7] 99% | [2]; [8] 99% | [2]; at 50.0 µM 98% | [3]; [7] 99% | [3]; at 50.0 µM 96.1% | [4]; [7] 97% | [4]; [8] 99% | [4]; at 50.0 µM 95.5% | [5]; [7] 99% | [5]; [8] 99% | [5]; at 50.0 µM 98.3% | [6]; [7] 99% | [6]; [8] 99% | [6]; at 50.0 µM 98.5%

CCCCCCCCCCCCSC(=NC)NC
80% (active) and 65% (inactive): [3]; [7]
inactive: [1]; [7] 65% and 27% | [2]; [7] 48% and 19% | [4]; [7] 4% and -9% | [6]; [7] 27% and 24%
active: [1]; [8] 99% and 98% | [1]; at 50.0 µM 99.5% and 99.4% | [2]; [8] 100% and 98% | [2]; at 50.0 µM 99.7% and 99.5% | [3]; [8] 99% | [3]; at 50.0 µM 99.4% and 99.1% | [4]; [8] 99% | [4]; at 50.0 µM 96.2% and 98% | [6]; [8] 99% and 98% | [6]; at 50.0 µM 99.1% and 98.8%

OC1(C2C=CC=C2)c2ccccc2C=Cc2ccccc21
active: [1]; at 50.0 µM 91% | [3]; at 50.0 µM 78.6% | [4]; [8] 70% | [6]; at 50.0 µM 89.6%
inactive: [1]; [7] 4% | [1]; [8] 51% | [2]; [7] 13% | [2]; [8] 48% | [2]; at 50.0 µM 10.7% | [3]; [7] 4% | [3]; [8] 54% | [4]; [7] -36% | [4]; at 50.0 µM 48.4% | [6]; [7] 9% | [6]; [8] 37%

O=c1c(Cl)c(Cl)cnn1-c1ccccc1
72.6% (active) and -13.8% (inactive): [6]; at 50.0 µM
inactive: [1]; [7] 33% | [1]; [8] 58% | [1]; at 50.0 µM 30.9% and 6.8% | [2]; [7] 1% | [2]; [8] 22% | [2]; at 50.0 µM 45% and -8.9% | [3]; [7] -6% | [3]; [8] 14% | [3]; at 50.0 µM 35.7% and -2.25% | [4]; [7] 17% | [4]; [8] 19% | [4]; at 50.0 µM 28.1% and 13.8% | [5]; [7] 10% | [5]; [8] 21% | [5]; at 50.0 µM 23.9% and -9.2% | [6]; [7] 8% | [6]; [8] 26%

c1cc2c3c(c1)c1cc4c(cc1c[n+]3CC2)OCO4
active: [1]; at 50.0 µM 89.9% | [2]; at 50.0 µM 92.5% | [3]; at 50.0 µM 92.1% | [5]; at 50.0 µM 90.8% | [6]; at 50.0 µM 90.9%
inactive: [1]; [7] 14% | [1]; [8] 38% | [2]; [7] 23% | [2]; [8] 36% | [3]; [7] 25% | [3]; [8] 41% | [5]; [7] 2% | [5]; [8] 20% | [6]; [7] 25% | [6]; [8] 51%

CC(=O)c1c2ccccc2cc2ccccc12
53% (inactive) and 94.7% (active): [3]; at 50.0 µM
inactive: [1]; [7] 7% and 61% | [2]; [7] 9% and 44% | [3]; [7] 6% and 45% | [4]; [7] 12% and 49% | [5]; [7] 17% and 56% | [6]; [7] 9% and 46%
active: [1]; [8] 74% and 96% | [2]; [8] 88% and 98% | [2]; at 50.0 µM 79% and 96.5% | [3]; [8] 77% and 98% | [4]; [8] 89% and 96% | [4]; at 50.0 µM 72.4% and 89.1% | [5]; [8] 95% and 97% | [5]; at 50.0 µM 79.5% and 95.6% | [6]; [8] 94% and 97% | [6]; at 50.0 µM 75% and 96.2%
68.4% (inactive) and 92.3% (active): [1]; at 50.0 µM

O=C1C(=Cc2ccc(O)cc2)N=C(c2ccccc2)N1n1c(-c2ccccc2)nc2ccccc2c1=O
active: [1]; at 50.0 µM 71% | [3]; at 50.0 µM 73.2% | [6]; at 50.0 µM 91.8%
inactive: [1]; [7] 2% | [1]; [8] 39% | [2]; [7] -2% | [2]; [8] 23% | [2]; at 50.0 µM 38.9% | [3]; [7] 9% | [3]; [8] 29% | [4]; [7] 18% | [4]; [8] 40% | [4]; at 50.0 µM 44.9% | [6]; [7] 12% | [6]; [8] 64%

O=C1c2ccccc2-n2c1nc1ccccc1c2=O
active: [1]; [8] 83% | [1]; at 50.0 µM 74%
inactive: [1]; [7] 18% | [2]; [7] 14% | [2]; [8] 48% | [2]; at 50.0 µM 57% | [3]; [7] 21% | [3]; [8] 39% | [3]; at 50.0 µM 29.2% | [4]; [7] 30% | [4]; [8] 43% | [4]; at 50.0 µM 17.9% | [6]; [7] 23% | [6]; [8] 62%

C/C(=N\O)c1cc(Br)cc([N+](=O)[O-])c1O
inactive: [1]; [7] 1% | [1]; [8] 14% | [1]; at 50.0 µM 6.45% | [2]; [7] 7% | [2]; [8] 35% | [2]; at 50.0 µM 4.15% | [3]; [7] 3% | [3]; [8] 27% | [3]; at 50.0 µM 4.95% | [4]; [7] 13% | [4]; [8] 11% | [4]; at 50.0 µM 39% | [5]; [7] 4% | [5]; [8] 10% | [5]; at 50.0 µM 8.3% | [6]; [7] 5% | [6]; [8] 25% | [6]; at 50.0 µM 14.8%
